According to the supplement of paper PMC11732987, “Enantioselective OTUD7B fragment discovery through chemoproteomics screening and high-throughput optimisation” (Communications Chemistry, 2025):

Columns and labels:
Experiment in all cases: log2 ratio of Biotin-Ahx-Ub-VS probe labelling (fragment/DMSO); higher = less target engagement (more negative = stronger competition), active = hit call of the paper (q ≤ 0.05, log2 ratio ≤ -1)
Conditions in all cases: compound concentration: 200 uM; treatment time: 3 h
USP34 = USP34 (UniProt Q70CQ2)
USP34, sequence (Q70CQ2 whole entry, the tested form may be a part): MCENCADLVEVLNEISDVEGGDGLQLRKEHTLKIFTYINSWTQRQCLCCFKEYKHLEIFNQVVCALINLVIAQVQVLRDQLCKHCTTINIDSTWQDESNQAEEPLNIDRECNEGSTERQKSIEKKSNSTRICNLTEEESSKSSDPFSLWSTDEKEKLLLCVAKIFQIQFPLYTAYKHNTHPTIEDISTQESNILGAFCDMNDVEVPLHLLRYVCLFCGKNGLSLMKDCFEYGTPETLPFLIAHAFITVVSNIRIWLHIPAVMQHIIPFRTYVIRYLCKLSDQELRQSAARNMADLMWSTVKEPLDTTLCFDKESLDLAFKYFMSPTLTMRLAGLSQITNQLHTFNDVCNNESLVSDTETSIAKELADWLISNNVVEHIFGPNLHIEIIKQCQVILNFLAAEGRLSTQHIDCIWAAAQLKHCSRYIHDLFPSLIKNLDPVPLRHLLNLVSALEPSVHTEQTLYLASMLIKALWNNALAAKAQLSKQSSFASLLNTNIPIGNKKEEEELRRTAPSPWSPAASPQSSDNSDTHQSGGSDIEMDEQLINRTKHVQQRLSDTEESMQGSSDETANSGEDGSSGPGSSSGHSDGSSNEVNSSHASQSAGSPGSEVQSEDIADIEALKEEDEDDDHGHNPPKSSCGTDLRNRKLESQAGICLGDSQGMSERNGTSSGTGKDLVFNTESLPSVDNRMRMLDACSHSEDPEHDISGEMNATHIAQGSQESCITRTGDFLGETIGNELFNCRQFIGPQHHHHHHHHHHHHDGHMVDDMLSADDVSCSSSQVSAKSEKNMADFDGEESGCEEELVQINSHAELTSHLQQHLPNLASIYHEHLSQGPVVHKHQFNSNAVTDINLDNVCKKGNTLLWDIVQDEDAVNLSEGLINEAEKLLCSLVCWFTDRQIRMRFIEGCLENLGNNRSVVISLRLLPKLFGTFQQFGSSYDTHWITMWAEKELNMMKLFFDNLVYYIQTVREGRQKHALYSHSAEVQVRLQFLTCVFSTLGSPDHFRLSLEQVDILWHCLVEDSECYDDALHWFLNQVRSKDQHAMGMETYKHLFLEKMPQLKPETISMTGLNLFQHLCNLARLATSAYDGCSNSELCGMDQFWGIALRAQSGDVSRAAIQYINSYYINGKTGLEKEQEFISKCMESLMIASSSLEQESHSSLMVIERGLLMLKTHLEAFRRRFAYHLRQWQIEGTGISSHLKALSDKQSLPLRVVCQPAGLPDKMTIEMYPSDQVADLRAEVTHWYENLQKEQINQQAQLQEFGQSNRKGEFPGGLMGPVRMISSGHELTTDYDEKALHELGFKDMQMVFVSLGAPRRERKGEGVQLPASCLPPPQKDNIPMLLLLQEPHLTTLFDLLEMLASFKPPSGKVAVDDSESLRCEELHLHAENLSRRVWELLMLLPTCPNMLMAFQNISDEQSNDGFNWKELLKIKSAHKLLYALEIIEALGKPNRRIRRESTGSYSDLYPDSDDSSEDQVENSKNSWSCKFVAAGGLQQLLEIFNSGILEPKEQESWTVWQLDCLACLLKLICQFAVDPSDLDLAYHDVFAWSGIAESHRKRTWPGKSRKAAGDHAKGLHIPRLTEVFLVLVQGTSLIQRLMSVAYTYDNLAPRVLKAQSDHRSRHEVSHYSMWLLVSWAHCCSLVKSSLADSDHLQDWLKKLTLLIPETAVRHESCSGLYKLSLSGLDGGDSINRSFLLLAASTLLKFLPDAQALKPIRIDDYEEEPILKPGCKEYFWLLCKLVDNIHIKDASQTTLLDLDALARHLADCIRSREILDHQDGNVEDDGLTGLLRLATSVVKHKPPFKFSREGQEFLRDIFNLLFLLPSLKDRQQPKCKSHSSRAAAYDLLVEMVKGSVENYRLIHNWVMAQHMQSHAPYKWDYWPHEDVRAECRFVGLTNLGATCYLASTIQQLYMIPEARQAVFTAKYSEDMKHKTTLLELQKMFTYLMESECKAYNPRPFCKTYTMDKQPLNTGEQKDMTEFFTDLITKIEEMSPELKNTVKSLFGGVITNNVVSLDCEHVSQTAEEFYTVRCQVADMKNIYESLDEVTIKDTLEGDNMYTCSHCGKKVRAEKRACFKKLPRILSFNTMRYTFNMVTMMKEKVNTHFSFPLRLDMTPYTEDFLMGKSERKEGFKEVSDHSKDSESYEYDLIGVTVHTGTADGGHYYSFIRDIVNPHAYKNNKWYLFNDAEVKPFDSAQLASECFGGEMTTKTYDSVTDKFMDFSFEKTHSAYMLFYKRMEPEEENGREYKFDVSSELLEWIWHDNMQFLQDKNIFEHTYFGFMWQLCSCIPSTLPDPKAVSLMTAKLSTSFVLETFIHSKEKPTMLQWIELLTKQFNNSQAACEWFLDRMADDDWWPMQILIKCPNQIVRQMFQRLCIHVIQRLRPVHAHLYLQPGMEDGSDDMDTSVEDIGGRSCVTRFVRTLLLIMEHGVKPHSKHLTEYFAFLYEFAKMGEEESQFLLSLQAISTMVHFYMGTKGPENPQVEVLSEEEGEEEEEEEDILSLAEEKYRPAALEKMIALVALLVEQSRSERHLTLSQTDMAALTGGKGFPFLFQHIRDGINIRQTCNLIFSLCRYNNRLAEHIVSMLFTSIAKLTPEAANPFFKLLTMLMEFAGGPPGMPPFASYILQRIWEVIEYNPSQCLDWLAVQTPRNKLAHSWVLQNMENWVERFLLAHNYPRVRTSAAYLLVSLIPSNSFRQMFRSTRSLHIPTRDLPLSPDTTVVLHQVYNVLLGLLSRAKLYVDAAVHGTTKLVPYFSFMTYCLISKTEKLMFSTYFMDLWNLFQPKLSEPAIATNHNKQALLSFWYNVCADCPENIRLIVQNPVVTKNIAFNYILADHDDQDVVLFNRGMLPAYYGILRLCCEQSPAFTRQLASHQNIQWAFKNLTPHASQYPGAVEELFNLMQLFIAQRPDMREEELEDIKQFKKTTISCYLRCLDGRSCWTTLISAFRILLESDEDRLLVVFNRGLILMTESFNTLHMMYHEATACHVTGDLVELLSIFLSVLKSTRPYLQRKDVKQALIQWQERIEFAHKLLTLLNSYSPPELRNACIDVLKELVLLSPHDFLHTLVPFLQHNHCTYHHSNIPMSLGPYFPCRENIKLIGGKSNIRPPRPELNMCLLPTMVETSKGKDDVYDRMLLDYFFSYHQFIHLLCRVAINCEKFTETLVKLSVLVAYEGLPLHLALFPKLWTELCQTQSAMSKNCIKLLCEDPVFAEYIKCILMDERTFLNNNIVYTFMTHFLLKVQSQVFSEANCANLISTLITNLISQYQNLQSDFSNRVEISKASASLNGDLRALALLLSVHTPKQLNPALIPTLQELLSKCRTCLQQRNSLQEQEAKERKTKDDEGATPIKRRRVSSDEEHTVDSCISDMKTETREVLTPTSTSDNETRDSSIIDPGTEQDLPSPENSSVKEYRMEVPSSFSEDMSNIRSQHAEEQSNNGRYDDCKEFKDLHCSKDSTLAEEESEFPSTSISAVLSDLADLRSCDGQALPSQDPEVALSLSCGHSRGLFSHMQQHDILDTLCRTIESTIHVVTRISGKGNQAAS
Procedure, shortened: (§1)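 Fragment (200 µM) or vehicle was incubated for 3 h with triplicate HEK293T lysate samples of 495 µg, which were then treated with Biotin-Ahx-Ub-VS at 0.5 µM final for 1 h. Labelled DUBs were enriched on NeutrAvidin, digested with LysC and trypsin, and analysed by diaPASEF LC-MS/MS. Values are average log2 fragment/vehicle ratios from an unpaired t-test on global-median-normalised Spectronaut label-free quantities, using proteins with ≥2 unique peptides.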

USP36 = target: T1, USP36 (UniProt Q9P275)
T1 sequence (whole entry): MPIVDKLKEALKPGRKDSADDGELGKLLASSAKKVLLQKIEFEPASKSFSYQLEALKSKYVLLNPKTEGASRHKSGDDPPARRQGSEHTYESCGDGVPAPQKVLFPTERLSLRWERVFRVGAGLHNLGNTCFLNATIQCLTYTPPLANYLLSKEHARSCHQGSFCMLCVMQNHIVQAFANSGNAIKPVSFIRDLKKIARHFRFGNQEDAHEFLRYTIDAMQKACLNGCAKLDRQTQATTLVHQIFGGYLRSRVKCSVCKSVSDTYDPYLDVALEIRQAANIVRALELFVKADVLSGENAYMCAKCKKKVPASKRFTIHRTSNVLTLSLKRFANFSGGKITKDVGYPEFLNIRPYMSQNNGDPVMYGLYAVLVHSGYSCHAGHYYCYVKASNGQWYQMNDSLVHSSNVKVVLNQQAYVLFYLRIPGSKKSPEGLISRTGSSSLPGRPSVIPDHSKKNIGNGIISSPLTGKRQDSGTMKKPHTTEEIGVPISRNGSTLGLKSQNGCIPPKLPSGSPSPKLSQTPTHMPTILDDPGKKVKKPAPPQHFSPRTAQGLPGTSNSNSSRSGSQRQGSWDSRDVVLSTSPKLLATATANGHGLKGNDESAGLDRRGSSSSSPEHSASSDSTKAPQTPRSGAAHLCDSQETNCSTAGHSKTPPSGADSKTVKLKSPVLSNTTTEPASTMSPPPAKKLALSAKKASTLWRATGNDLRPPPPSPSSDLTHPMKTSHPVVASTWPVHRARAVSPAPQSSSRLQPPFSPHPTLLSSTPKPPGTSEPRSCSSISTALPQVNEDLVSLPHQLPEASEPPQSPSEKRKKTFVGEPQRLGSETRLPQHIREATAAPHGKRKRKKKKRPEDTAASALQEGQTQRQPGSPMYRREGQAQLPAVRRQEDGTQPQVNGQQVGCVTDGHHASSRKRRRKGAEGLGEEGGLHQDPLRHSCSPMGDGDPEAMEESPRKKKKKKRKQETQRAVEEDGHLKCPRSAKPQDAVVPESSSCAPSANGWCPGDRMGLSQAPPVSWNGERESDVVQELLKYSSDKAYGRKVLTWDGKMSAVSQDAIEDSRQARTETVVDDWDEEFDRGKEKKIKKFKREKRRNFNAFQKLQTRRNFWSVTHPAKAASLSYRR
Procedure, shortened: as §1

USP38 = target: T2, USP38 (UniProt Q8NB14)
T2 sequence (whole entry): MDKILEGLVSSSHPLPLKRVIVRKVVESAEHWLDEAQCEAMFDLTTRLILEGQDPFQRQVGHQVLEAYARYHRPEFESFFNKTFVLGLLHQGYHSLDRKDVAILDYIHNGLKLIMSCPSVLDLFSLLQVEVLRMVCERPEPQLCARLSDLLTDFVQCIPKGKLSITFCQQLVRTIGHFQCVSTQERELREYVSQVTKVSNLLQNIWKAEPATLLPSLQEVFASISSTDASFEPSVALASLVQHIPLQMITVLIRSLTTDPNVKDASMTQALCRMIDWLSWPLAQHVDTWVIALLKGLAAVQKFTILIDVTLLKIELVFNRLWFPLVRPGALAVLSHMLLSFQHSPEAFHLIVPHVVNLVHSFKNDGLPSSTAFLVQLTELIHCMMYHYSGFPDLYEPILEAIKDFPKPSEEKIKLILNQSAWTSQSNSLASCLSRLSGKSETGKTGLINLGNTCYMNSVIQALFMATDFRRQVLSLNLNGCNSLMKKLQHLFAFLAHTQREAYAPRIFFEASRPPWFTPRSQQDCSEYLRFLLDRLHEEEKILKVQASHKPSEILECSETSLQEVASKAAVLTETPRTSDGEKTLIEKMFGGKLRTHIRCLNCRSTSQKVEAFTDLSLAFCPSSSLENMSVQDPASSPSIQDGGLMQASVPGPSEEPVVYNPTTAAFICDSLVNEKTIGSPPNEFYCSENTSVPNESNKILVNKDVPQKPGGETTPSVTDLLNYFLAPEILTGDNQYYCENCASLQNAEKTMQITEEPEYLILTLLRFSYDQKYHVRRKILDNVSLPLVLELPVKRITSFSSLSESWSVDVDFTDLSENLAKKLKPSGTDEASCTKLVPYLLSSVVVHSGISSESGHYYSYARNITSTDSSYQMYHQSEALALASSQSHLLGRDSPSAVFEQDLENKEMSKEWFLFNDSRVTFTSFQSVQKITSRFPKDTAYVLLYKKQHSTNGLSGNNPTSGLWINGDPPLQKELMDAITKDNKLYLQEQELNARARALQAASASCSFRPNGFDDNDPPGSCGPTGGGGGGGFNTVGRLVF
Procedure, shortened: as §1

USP39 = target: T3, USP39 (UniProt Q53GS9)
T3 sequence (whole entry): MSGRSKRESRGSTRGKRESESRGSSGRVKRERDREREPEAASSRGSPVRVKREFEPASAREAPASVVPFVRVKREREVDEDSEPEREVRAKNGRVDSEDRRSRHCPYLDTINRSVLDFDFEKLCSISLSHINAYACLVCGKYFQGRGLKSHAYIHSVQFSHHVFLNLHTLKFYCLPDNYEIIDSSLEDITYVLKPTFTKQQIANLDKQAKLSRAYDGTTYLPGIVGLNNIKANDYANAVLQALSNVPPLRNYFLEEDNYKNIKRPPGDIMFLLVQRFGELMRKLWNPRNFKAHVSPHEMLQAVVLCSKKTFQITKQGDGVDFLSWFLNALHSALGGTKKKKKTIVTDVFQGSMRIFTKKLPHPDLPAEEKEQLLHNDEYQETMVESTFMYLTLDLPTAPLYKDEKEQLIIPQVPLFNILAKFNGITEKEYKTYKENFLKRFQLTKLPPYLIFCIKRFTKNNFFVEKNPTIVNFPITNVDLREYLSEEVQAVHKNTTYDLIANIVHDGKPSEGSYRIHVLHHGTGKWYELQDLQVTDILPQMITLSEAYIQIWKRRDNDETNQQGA
Procedure, shortened: as §1

USP4 = target: T4, USP4 (UniProt Q13107)
T4 sequence (whole entry): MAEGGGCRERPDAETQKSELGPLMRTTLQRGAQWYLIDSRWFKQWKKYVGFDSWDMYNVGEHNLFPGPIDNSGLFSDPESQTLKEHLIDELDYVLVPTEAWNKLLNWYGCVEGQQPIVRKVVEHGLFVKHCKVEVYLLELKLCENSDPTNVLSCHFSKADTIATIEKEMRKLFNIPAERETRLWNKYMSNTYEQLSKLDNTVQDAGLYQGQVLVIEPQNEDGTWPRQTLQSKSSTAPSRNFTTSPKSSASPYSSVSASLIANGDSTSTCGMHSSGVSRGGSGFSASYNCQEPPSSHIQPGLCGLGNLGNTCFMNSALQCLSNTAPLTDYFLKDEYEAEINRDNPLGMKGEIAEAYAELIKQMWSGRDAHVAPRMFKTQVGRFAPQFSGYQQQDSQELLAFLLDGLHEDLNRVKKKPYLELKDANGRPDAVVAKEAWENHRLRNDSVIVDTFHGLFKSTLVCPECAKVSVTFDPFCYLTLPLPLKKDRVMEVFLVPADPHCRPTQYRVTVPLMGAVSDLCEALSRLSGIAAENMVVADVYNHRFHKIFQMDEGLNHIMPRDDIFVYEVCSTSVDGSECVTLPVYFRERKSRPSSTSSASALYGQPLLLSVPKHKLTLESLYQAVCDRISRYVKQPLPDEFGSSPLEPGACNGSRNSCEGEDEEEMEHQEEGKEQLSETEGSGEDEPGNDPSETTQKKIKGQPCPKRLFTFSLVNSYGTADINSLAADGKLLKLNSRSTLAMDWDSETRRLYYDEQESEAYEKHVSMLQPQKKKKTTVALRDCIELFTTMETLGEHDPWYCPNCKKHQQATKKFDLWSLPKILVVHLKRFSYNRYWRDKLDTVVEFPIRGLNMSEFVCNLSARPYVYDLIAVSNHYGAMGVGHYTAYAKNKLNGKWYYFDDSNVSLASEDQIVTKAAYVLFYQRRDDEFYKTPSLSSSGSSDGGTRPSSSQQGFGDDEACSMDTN
Procedure, shortened: as §1

Measured: log2 ratio of Biotin-Ahx-Ub-VS probe labelling

O=C(CCl)N[C@H]1CC[C@@H](CO)CC1
inactive: USP34 -0.402 | USP36 -0.283 | USP38 -0.651 | USP39 -0.098 | USP4 -0.775
